Screening data: PubChem BioAssay, several laboratories
Most compounds without a hit are left out; they make up all but 3.7% or so of the library.
NLRP3 yeast inh = blocks the NALP3 inflammasome reconstituted in yeast; inhibition, % at 10 µM; AID 2825; 330,000 tested, 0.39% active; Yeast reconstituted NLRP3/ASC/caspase-1, beta-gal luminescence, 24 h;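 active = inhibition of 50% or more; inactive = inhibition below 50%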
PfHsp90 set2 = inhibits growth of yeast expressing Plasmodium falciparum Hsp90. S. cerevisiae expressing PfHsp90, BacTiter-Glo ATP, 48 h; yeast lacking PDR1 and PDR3 efflux regulators. inhibition, % at 9.4 µM. 310,000 tested, 0.32% active. AID 504621;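 active = every replicate shows inhibition above about 80%, whatever the replicate mean, limit read from the data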
TIM10 inh = growth inhibitors of TIM10 yeast strain; S. cerevisiae TIM10 strain growth, BacTiter-Glo luminescence, 24 h; inhibition, % at 10 µM; 330,000 tested, 1.4% active; AID 463195;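 active = inhibition of 40% or more at the single tested concentration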;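 note: wild-type TIM10 isogenic control strain grown at permissive 25 °C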
tim10-1 inh = tim10-1 yeast growth inhibition; S. cerevisiae tim10-1 ts strain growth, BacTiter-Glo, 24 h; inhibition, % at 20 µM; 330,000 tested, 2.2% active;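 active = inhibition of at least 40%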;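 note: mutant grown at 25 °C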
tim23-1 inh = tim23-1 yeast growth inhibition. AID 463212. 330,000 tested, 1.3% active. S. cerevisiae tim23-1 growth, BacTiter-Glo luminescence, 24 h. inhibition, % at 20 µM;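 active = growth inhibition of the mutant yeast at or above 50%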;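 note: temperature-sensitive mutant grown at 25 °C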
tim10-1 confirm = confirmation of tim10-1 mutant yeast growth inhibitors. shares compounds with tim10-1 inh. S. cerevisiae tim10-1 ts strain growth, BacTiter-Glo, 24 h. inhibition, % at 20 µM. 7,400 tested, 56% active. AID 463213;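 active = inhibition of yeast growth at or above a set limit in either of two repeat tests at 20 µM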;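 note: tim10-1 mutant grown at permissive 25 °C to find synthetic lethal compounds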
Numbers stand for hits; i = inactive; nt = no result given.

SMILES | NLRP3 yeast inh | PfHsp90 set2 | TIM10 inh | tim10-1 inh | tim23-1 inh | tim10-1 confirm
O=C(O)c1cc(NC(=O)c2ccc(Cl)c([N+](=O)[O-])c2)cc(C(=O)O)c1 | i | i | i | i | i | nt
Cc1cc(OCCOc2cccc3cccnc23)cc(C)c1Cl | i | i | i | 41.3 | i | i
COc1ccc(C(=O)N2CCCC(CO)(Cc3ccccc3C)C2)o1 (stereo not given) | i | i | i | 48 | i | i
O=C(CN1CCCC1c1cccs1)Nc1cccc(S(=O)(=O)N2CCCC2)c1 (stereo not given) | i | i | i | i | i | nt
CC(=O)c1cccc(NC(=O)C(OC(=O)c2cccc(S(=O)(=O)N(C)c3ccccc3)c2)c2ccccc2)c1 (stereo not given) | i | i | i | i | i | nt
COc1cc2c(cc1NC(=O)CN1CCN(S(=O)(=O)c3ccc(C)cc3)CC1)oc1ccccc12 | i | i | i | i | i | nt
Cc1ccc(S(=O)(=O)N2CCOCC2)cc1C(=O)OCC(=O)Nc1ccc2[nH]c(=O)[nH]c2c1 | i | nt | i | i | i | nt
N#Cc1ccc(C(=O)N(Cc2ccco2)c2c(N)n(Cc3ccccc3)c(=O)[nH]c2=O)cc1 | i | nt | i | i | i | nt
O=C(/C=C/c1ccccc1Cl)c1ccc[nH]1 | i | i | i | i | i | nt
COc1ccc(-c2cc(C3CC3)nc(N)c2C#N)cc1 | i | i | i | i | i | nt
COc1ccc(/C(C)=N/OCC(=O)Nc2nc3ccccc3s2)cc1 | i | i | i | 42 | i | 29
CC(/C=C/c1cccc([N+](=O)[O-])c1)=N/NC(=O)c1cccnc1 | i | i | i | 40 | i | i
Cn1c(SCc2ccc(C#N)cc2)nnc1-c1ccccc1 | i | i | i | i | i | nt
Cc1ccc(S(=O)(=O)N(C)C)cc1NC(=O)COC(=O)CCC1CCCCC1 | i | i | i | i | i | nt
O=C(Cn1ccccc1=O)NCc1ccc(F)cc1 | i | i | i | i | i | nt
CC(C)CC(COCc1cccc(Cl)c1)N1CCN(C(=O)c2ccc(C(F)(F)F)cc2)CCC1=O (stereo not given) | i | i | i | 49 | i | i
CCn1cc(Br)c(C(=O)Nc2ccc(OC)cc2)n1 | i | i | i | i | i | nt
O=C(c1ccccc1)N1CCCC(c2ccc(Cl)cc2)=N1 | i | nt | i | i | i | nt
CC1CCN(c2nc(Cl)nc(Nc3ccc([N+](=O)[O-])cc3)n2)CC1 | i | 98 | i | 46 | i | i
CCN(C(=O)COC(=O)c1cccnc1SC)C1CCCCC1 | i | i | i | i | i | nt
CCOC(=O)c1oc2nc(C(C)C)c3c(c2c1N)CCC3 | i | i | i | 43 | i | i
N=c1c(-c2nc3ccccc3[nH]2)cc(C(=O)c2cccs2)nn1-c1ccc(Cl)cc1 | i | nt | i | i | i | nt
CCCN1C(=O)/C(=C/c2ccc(C)s2)SC1=Nc1ccc(OC)cc1 | i | i | i | i | i | nt
COc1ccccc1-c1nc(C(=O)NCC2CCCO2)cc2c1[nH]c1ccccc12 (stereo not given) | i | i | i | 43 | i | i
CCC(=O)NC(c1ccc(C)cc1)c1cc([N+](=O)[O-])c2cccnc2c1O (stereo not given) | nt | i | nt | nt | nt | nt
SMILES | NLRP3 yeast inh | PfHsp90 set2 | TIM10 inh | tim10-1 inh | tim23-1 inh | tim10-1 confirm
COc1ccc2c(c1)OC[C@H]1[C@H]2N2C(=O)c3cc(OC)ccc3NC(=O)[C@@]2(C)[C@H]1c1ccccc1 | i | 113 | i | 44 | i | i
CCc1nc2ccc(C(=O)NCCc3ccc(OC)cc3)cc2nc1CC | i | i | i | 40 | i | i
Cc1ccc(-n2nc3cc(C)c(N)cc3n2)cc1 | i | i | i | 41 | i | i
COc1ccc([C@H]2/C=C\CN(C(=O)[C@H](Cc3ccccc3)NC(=O)OCC3c4ccccc4-c4ccccc43)CC(=O)N2Cc2ccc(F)cc2)cc1 | i | nt | i | 95 | i | i
CC1CCN(C(=O)CSc2nnc(CNC(=O)c3ccc(F)cc3)o2)CC1 | i | i | i | i | i | nt
Clc1ccc(-c2nn3c(C4COc5ccccc5O4)nnc3s2)cc1 (stereo not given) | i | nt | i | 56 | i | 38
CCc1cccc(OCC(=O)Nc2ccc(S(=O)(=O)N3CCCC3)cc2)c1 | i | i | i | i | i | nt
Cc1cccc(-c2nnc(SCC#N)n2-c2ccccc2)c1 | i | i | i | i | i | nt
Cc1ccc(NC(=O)c2ccccc2OCC(=O)c2ccccc2)cc1 | i | i | i | i | i | nt
CCn1c(-c2ccccc2)c(C(=O)CC#N)c2ccccc21 | i | i | i | 42 | i | 30
Cc1ccc(Nc2c(-c3ccccc3O)nc3cnccn23)cc1 | i | i | i | 40.1 | i | i
COc1ccc(C(NC(=O)c2cc(OC)ccc2OC)c2ccccc2)cc1 (stereo not given) | i | i | i | i | i | nt
N#Cc1nc(-c2ccccc2F)oc1NCc1cccc2c1OCO2 | i | i | i | 51.8 | i | i
O=C(Nc1nccs1)c1ccc(Br)c(S(=O)(=O)N2CCOCC2)c1 | i | i | i | 48 | i | 32
CC1CCCN(C(=O)CSCC(=O)Nc2nc(-c3cccs3)cs2)C1 (stereo not given) | i | i | i | i | i | nt
C=CC(=O)Oc1ccc(N2Cc3ccccc3C2=O)cc1 | i | nt | i | 59.5 | i | 67.7
CCOC(=O)c1c(NC(=O)CCN2CCOCC2)sc2c1CC(C)(C)OC2 | i | i | i | 42 | i | i
O=C(C1CCC1)N1CCc2cc(S(=O)(=O)N3CCCCC3)ccc21 | i | i | i | i | i | nt
CC[C@@H](C)[C@H](NC(=O)OC(C)(C)C)c1nnc(S(=O)(=O)Cc2cc(C)ccc2C)o1 | i | 106 | i | 52 | i | 57
COc1ccc2c(CC(=O)NCCN3C(=O)S/C(=C\c4cccnc4)C3=O)coc2c1 | i | i | i | 50 | i | i
C=C1CCC[C@]2(C)C[C@H]3OC(=O)C(CN[C@@H](C)c4ccccc4)[C@H]3CC12 (stereo not given in full) | nt | i | nt | nt | nt | nt
Brc1ccc(CSc2nnc(-c3ccccn3)n2Cc2ccco2)cc1 | i | nt | i | 40 | i | 33
CN(C)CCN(C(=O)c1cccc2ccccc12)c1nc2cc3c(cc2s1)OCO3 | i | i | i | 45 | i | i
CC(C)(C)C(=O)Nc1ccccc1C(=O)Nc1cccnc1 | i | i | i | i | i | nt
CC1C(=O)N2CCCc3cc(NC(=O)COc4ccccc4)cc1c32 (stereo not given) | i | nt | i | i | i | nt
SMILES | NLRP3 yeast inh | PfHsp90 set2 | TIM10 inh | tim10-1 inh | tim23-1 inh | tim10-1 confirm
C/C(=C/c1ccccc1)C(=O)N1CCN(c2ccccc2F)CC1 | i | i | i | i | i | nt
COc1ccc(C2=NN(C(C)=O)CC2c2cccc([N+](=O)[O-])c2)cc1 (stereo not given) | i | i | i | 43 | i | i
COC(=O)Sc1nc(N2CCOCC2)c2c(c1C#N)CC(C)(C)OC2 | i | i | i | 45 | i | 31
Clc1cc(Cl)cc(CN2CCSCC2)c1 | i | i | i | i | i | nt
CCc1cc(-c2n[nH]c(=S)n2-c2ccccc2C)cs1 | i | i | i | 42.3 | i | 35.1
O=C(CNC(=S)N(Cc1ccccc1F)C1CCCCC1)NCCCN1CCOCC1 | i | i | i | i | i | nt
